Measured values from the supplement of paper PMC8975748.
Where a name gives a salt, the structure may show the parent alone.

tested on: Saccharomyces cerevisiae BY4741 SeMeCo community; experiment: z-score of subpopulation abundance vs DMSO median, subpopulation auxotrophic for M; higher = larger share of this subpopulation than in DMSO controls; settings: 10 µM; 24 h; SM minimal medium; subpopulation (auxotrophy): M
Experimental: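 Fluorescent four-plasmid SeMeCo (self-establishing metabolically cooperating S. cerevisiae BY4741 community; plasmids pH-mRuby2, pL-mWasabi, pU-eCFP, pM-TagRFP657) was grown 24 h in minimal SM medium with each Selleck FDA-approved drug at 10 µM in 384-well plates. Cells were fixed and imaged by high-content confocal microscopy. For each auxotrophic subpopulation (and the prototroph), a z-score gives the deviation from the DMSO vehicle-control population median.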

| Structure (SMILES) | z-score of subpopulation abundance |
| --- | --- |
| Nc1c(CC(=O)O)cccc1C(=O)c1ccc(Br)cc1 [Bromfenac Sodium] | 0.38 |
| COc1cc([C@@H]2c3cc4c(cc3[C@@H](O[C@@H]3O[C@@H]5CO[C@@H](c6cccs6)O[C@H]5[C@H](O)[C@H]3O)[C@H]3COC(=O)[C@H]23)OCO4)cc(OC)c1O [Teniposide] | 1.05 |
| N[C@@H]1CN(c2c(F)cc3c(=O)c(C(=O)O)cn([C@@H]4C[C@@H]4F)c3c2Cl)CC12CC2 [Sitafloxacin Hydrate] | 0.3 |
| CCc1c(C)[nH]c2c1C(=O)C(CN1CCOCC1)CC2 (stereo not given) [Molindone hydrochloride] | -0.61 |
| CN1CCN(CCCN2c3ccccc3Sc3ccc(C(F)(F)F)cc32)CC1 [Trifluoperazine 2HCl] | -0.02 |
| C=C[C@]1(C)C[C@@H](OC(=O)CSC(C)(C)CNC(=O)[C@H](N)C(C)C)[C@]2(C)[C@H](C)CC[C@]3(CCC(=O)[C@H]32)[C@@H](C)[C@@H]1O [Valnemulin HCl] | 0.05 |
| CN(Cc1ccc(C(C)(C)C)cc1)Cc1cccc2ccccc12 [Butenafine HCl] | 0.23 |
| CC(=O)NC[C@H]1CN(c2ccc(N3CCOCC3)c(F)c2)C(=O)O1 [Linezolid] | -0.22 |
| NC(CO)(CO)CO [Trometamol] | 0.08 |
| CCOc1cc(N)c(Cl)cc1C(=O)NCC1CN(Cc2ccc(F)cc2)CCO1 (stereo not given) [Mosapride] | 0.39 |
| CC(C)[C@H]1CC[C@H](C(=O)N[C@H](Cc2ccccc2)C(=O)O)CC1 [Nateglinide] | 1.18 |
| C#C[C@]1(OC(C)=O)CC[C@H]2[C@@H]3CCC4=C[C@@H](OC(C)=O)CC[C@@H]4[C@H]3CC[C@@]21C [Ethynodiol diacetate] | -0.73 |
| CCCCCCCCN=c1ccn(CCCCCCCCCCn2ccc(=NCCCCCCCC)cc2)cc1 [Octenidine Dihydrochloride] | -8.04 |
| CCN1CCN(c2cc3c(cc2F)c(=O)c(C(=O)O)cn3C2CC2)CC1 [Enrofloxacin] | 0.24 |
| O=C1[C@@H]2[C@H]3CC[C@H](C3)[C@@H]2C(=O)N1C[C@@H]1CCCC[C@H]1CN1CCN(c2nsc3ccccc23)CC1 [lurasidone] | -0.62 |
| CN[C@H](CC(C)C)C(=O)N[C@H]1C(=O)N[C@@H](CC(N)=O)C(=O)N[C@H]2C(=O)N[C@H]3C(=O)N[C@H](C(=O)N[C@H](C(=O)O)c4cc(O)cc(O)c4-c4cc3ccc4O)[C@H](O)c3ccc(c(Cl)c3)Oc3cc2cc(c3O[C@@H]2O[C@H](CO)[C@@H](O)[C@H](O)[C@H]2O[C@H]2C[C@](C)(N)[C@H](O)[C@H](C)O2)Oc2ccc(cc2Cl)[C@H]1O [Vancomycin] | -0.82 |
| Cc1ccc(S(=O)(=O)NC(=O)NN2CC3CCCC3C2)cc1 (stereo not given) [Gliclazide] | 0.04 |
| Cc1ccc(Sc2ccccc2N2CCNCC2)c(C)c1 | -0.9 |
| Nc1ccc(S(=O)(=O)c2ccc(N)cc2)cc1 [Dapson] | 0.68 |
| CO[C@H]1C[C@@H]2CC[C@@H](C)[C@@](O)(O2)C(=O)C(=O)N2CCCC[C@H]2C(=O)O[C@H]([C@H](C)C[C@@H]2CC[C@@H](OC(=O)C(C)(CO)CO)[C@H](OC)C2)CC(=O)[C@H](C)/C=C(\C)[C@@H](O)[C@@H](OC)C(=O)[C@H](C)C[C@H](C)/C=C/C=C/C=C/1C | -1.76 |

| Structure (SMILES) | z-score of subpopulation abundance |
| --- | --- |
| COc1cc(Cc2cnc(N)nc2N)cc(OC)c1OC [Trimethoprim] | 0.01 |
| c1ccc(-c2ccc(C(c3ccccc3)n3ccnc3)cc2)cc1 (stereo not given) [Bifonazole] | 3.3 |
| COc1cccc(-c2c(C)n(Cc3c(F)cccc3C(F)(F)F)c(=O)n(C[C@H](NCCCC(=O)O)c3ccccc3)c2=O)c1F [Elagolix Sodium] | -0.72 |
| COc1ccnc(C[S+]([O-])c2nc3cc(-n4cccc4)ccc3[nH]2)c1C (stereo not given) [Ilaprazole sodium] | 1.1 |
| COc1ccc(C(=O)NCc2ccc(OCCN(C)C)cc2)cc1OC [Itopride hydrochloride] | 0.65 |
| C=C1c2cccc(O)c2C(O)=C2C(=O)[C@]3(O)C(O)=C(C(N)=O)C(=O)[C@@H](N(C)C)[C@@H]3[C@@H](O)[C@H]12 [Methacycline HCl] | 0.2 |
| Cc1nnc(SCC2=C(C(=O)O)N3C(=O)[C@@H](NC(=O)Cn4cc(Cl)c(=O)c(Cl)c4)[C@H]3SC2)s1 [Cefazedone] | 0.65 |
| CC(=O)OCC1=C(C(=O)O)N2C(=O)[C@@H](NC(=O)Cc3cccs3)[C@H]2SC1 [Cephalothin] | 1.49 |
| CC(C(O)c1ccc(O)cc1)N1CCC(Cc2ccccc2)CC1 (stereo not given) [Ifenprodil Tartrate] | -0.68 |
| COc1ccc(Cc2cnc(N)nc2N)cc1OC [Diaveridine] | 0.6 |
| CC[C@H]1OC(=O)[C@H](C)[C@@H](O[C@H]2C[C@@](C)(OC)[C@@H](O)[C@H](C)O2)[C@H](C)[C@@H](O[C@@H]2O[C@H](C)C[C@H](N(C)C)[C@H]2O)[C@](C)(O)C[C@@H](C)C(=O)[C@H](C)[C@@H](O)[C@]1(C)O [Erythromycin thiocyanate] | 0.78 |
| COc1ccc(Cl)cc1C(=O)NCCc1ccc(S(=O)(=O)NC(=O)NC2CCCCC2)cc1 [Glyburide (Glibenclamide)] | -0.21 |
| NC(=O)c1cnccn1 [Pyrazinamide] | 0.41 |
| Cc1ccccc1C(OCCN(C)C)c1ccccc1 (stereo not given) [Orphenadrine Citrate] | -0.02 |
| CO[C@H]1C[C@@H]2CC[C@@H](C)[C@@](O)(O2)C(=O)C(=O)N2CCCC[C@H]2C(=O)O[C@H]([C@H](C)C[C@@H]2CC[C@@H](O)[C@H](OC)C2)CC(=O)[C@H](C)/C=C(\C)[C@@H](O)[C@@H](OC)C(=O)[C@H](C)C[C@H](C)/C=C/C=C/C=C/1C [Rapamycin (Sirolimus)] | -2.04 |
| CO/N=C(\C(=O)N[C@@H]1C(=O)N2C(C(=O)O)=CCS[C@H]12)c1csc(N)n1 [Ceftizoxime] | 0.26 |
| Nc1c(Br)cc(Br)cc1CN[C@H]1CC[C@H](O)CC1 [Ambroxol HCl] | -0.93 |
| Cc1c(OCC(F)(F)F)ccnc1C[S+]([O-])c1nc2ccccc2[nH]1 (stereo not given) [Lansoprazole] | -0.85 |
| O=C(NCCN1CCOCC1)c1ccc(Cl)cc1 | 0.03 |
| NC(=O)N1c2ccccc2CC(=O)c2ccccc21 [Oxcarbazepine] | -0.31 |
